Data reported in PubChem BioAssay.
Activity calls are given as the source filed them. Unless noted, the rule behind the calls is not given here.

Tests used:
[1] = resazurin metabolic signal in HepG2 cells – cell-based, resazurin fluorescence, 24 h, PK04 Diversity Set, profiling panel (AID 1172); conditions: HepG2 viability, higher = more signal
[2] = budding yeast growth changes without added modifier – OD600, strain BY4716, 24 h, basal condition, primary screen (AID 1173); conditions: S. cerevisiae BY4716 growth, OD600, 24 h; higher = more signal, called active from +8 up or from −8 down
[3] = viability profiling in MM1S myeloma cells – cell-based, resazurin fluorescence, basal, 24 h, PK04 Diversity Set, profiling panel (AID 1174); conditions: higher = more signal, called active from +8 up or from −8 down;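 note: MM1S multiple myeloma cell line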
[4] = biological target: Dihydroorotate dehydrogenase (quinone), mitochondrial (Plasmodium falciparum (isolate 3D7)) (UniProt Q08210); assay: inhibition of P. falciparum DHODH – biochemical, C-terminal His tag, absorbance 600 nm, primary screen (AID 1175); conditions: PfDHODH enzyme, DCIP absorbance 600 nm; higher = more signal, called active from +8 up or from −8 down;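 note: recombinant parasite enzyme with a five histidine tag at its C terminus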
[5] = inhibition of PAO1 biofilm formation – strain PAO1, LB-PBS medium, absorbance 600 nm, primary screen (AID 1176); conditions: P. aeruginosa PAO1 growth/biofilm, A600, 12 h; higher = more signal
[6] = growth modulation of vineyard yeast isolate – strain RM11-1a, OD600, basal, 24 h, primary screen (AID 1177);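 note: cultures grown under basal conditions with no added stressor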; conditions: S. cerevisiae RM11-1a growth, OD600, 24 h; higher = more signal, called active from +8 up or from −8 down
[7] = growth of efflux-deficient E. coli DRC39 – strain DRC39, OD650, 24 h, E. coli filamentation inducers, primary screen (AID 1178);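 note: growth measured as culture turbidity by optical density at 650 nm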; conditions: E. coli DRC39 acrAB, higher = more signal, called active from +8 up or from −8 down
[8] = growth of efflux-deficient E. coli DRC39 – strain DRC39, OD650, 48 h, E. coli filamentation inducers, primary screen (AID 1179);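 note: screen aims at cell division blockers that make cells filament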; conditions: E. coli DRC39 delta-acrAB growth, higher = more signal, called active from +8 up or from −8 down
[9] = viability profiling in RPMI8226 myeloma cells – cell-based, resazurin fluorescence, basal, 24 h, PK04 Diversity Set, profiling panel (AID 1180); conditions: higher = more signal;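 note: RPMI8826 multiple myeloma cell line at 5000 cells per well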
[10] = biological target: E3 ubiquitin-protein ligase XIAP (Homo sapiens) (UniProt P98170); assay: small molecules binding XIAP protein – biophysical, small-molecule microarray, fluorescence 635 nm, primary screen (AID 1181); conditions: higher = more signal;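 note: score merges 667 nm emission and signal to noise over triplicate slides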
[11] = tested on: XIP peptide (Xip251-270) binding; assay: XIP fragment 251-270 binding compounds – biochemical, small-molecule microarray, fluorescence 635/667 nm, 0.1 µg/mL protein, primary screen (AID 1182); conditions: fluorescent protein binding, 635 nm, higher = more signal, called active from +8 up or from −8 down
[12] = tested on: XIP peptide (Xip251-270); assay: compounds binding XIP fragment 251-270 – biochemical, small-molecule microarray, fluorescence 635/667 nm, 0.5 µg/mL protein, primary screen (AID 1183); conditions: fluorescence 635 nm, higher = more signal
[13] = blood-stage malaria parasite viability loss – strain 3D7, DAPI fluorescence, 100 nL, primary screen (AID 1184);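 note: parasites grown inside human red blood cells in medium with human serum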; conditions: P. falciparum 3D7 growth, 3 d, higher = more signal
[14] = biological target: Homeobox protein Hox-A13 (Mus musculus) (UniProt Q62424); assay: disruptors of Hoxa13 oligonucleotide interaction – biochemical, fluorescence polarization, labeled oligonucleotide, primary screen (AID 1185); conditions: Hoxa13:DNA binding, 15 min, higher = more signal, called active from +8 up or from −8 down
[15] = blockers of DNA damage checkpoint Chk1 activation – imaging, HeLa, hydroxyurea, phospho-Chk1 antibody, percent positive cells, primary screen (AID 1186); conditions: hydroxyurea-induced phospho-Chk1 immunofluorescence imaging, higher = more signal
[16] = blockers of DNA damage checkpoint Chk1 activation – imaging, HeLa, hydroxyurea, phospho-Chk1 nuclear intensity, primary screen (AID 1187); conditions: hydroxyurea-induced phospho-Chk1 immunofluorescence imaging, higher = more signal

Chain of Dihydroorotate dehydrogenase (quinone), mitochondrial (Plasmodium falciparum (isolate 3D7)) (Q08210 whole entry, looked up): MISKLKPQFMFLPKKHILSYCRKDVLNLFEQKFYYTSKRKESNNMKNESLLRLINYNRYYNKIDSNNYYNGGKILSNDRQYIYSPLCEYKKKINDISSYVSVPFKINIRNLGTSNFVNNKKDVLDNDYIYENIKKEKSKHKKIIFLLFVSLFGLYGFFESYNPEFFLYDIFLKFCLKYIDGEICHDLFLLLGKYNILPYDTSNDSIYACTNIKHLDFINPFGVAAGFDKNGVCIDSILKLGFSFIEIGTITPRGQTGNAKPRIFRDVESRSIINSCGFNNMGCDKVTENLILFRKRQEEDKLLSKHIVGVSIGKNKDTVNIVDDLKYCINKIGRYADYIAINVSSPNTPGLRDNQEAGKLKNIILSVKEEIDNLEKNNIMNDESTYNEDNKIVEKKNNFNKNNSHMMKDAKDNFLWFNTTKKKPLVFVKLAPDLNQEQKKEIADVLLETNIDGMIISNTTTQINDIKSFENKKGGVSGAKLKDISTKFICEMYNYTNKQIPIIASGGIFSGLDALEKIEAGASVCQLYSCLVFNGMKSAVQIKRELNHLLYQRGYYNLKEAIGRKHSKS
Chain of E3 ubiquitin-protein ligase XIAP (Homo sapiens) (P98170 whole entry, looked up, the tested form may be a part): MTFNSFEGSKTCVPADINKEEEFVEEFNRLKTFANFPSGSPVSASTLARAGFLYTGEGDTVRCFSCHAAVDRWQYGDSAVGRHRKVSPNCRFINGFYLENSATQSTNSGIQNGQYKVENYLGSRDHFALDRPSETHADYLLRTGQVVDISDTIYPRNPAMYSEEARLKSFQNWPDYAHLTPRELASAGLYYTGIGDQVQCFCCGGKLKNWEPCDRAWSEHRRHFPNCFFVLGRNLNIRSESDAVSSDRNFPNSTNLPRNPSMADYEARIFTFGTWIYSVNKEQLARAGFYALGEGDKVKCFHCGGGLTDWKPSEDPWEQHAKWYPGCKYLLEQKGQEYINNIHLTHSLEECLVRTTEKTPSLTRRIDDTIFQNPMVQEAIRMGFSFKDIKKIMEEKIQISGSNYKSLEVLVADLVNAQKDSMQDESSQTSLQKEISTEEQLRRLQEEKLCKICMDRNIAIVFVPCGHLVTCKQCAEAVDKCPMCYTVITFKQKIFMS
Chain of Homeobox protein Hox-A13 (Mus musculus) (Q62424 whole entry, looked up): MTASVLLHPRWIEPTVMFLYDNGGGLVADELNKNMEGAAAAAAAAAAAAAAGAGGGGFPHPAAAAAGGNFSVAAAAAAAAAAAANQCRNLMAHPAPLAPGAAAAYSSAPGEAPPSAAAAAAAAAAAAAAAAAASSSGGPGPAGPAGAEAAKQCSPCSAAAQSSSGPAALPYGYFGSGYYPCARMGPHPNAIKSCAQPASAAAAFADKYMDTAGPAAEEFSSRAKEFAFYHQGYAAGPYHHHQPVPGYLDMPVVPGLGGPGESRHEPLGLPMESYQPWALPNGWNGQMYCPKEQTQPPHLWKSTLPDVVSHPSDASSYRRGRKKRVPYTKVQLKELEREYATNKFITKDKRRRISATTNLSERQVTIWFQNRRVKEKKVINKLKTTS

| SMILES | z-score [1] | z-score [2] | z-score [3] | composite z-score [4] | z-score [5] | z-score [6] | z-score [7] | z-score [8] | z-score [9] | composite z-score [10] | composite z-score [11] | composite z-score [12] | z-score [13] | z-score [14] | z-score [15] | z-score [16] |
| --- | --- | --- | --- | --- | --- | --- | --- | --- | --- | --- | --- | --- | --- | --- | --- | --- |
| CCCCC(O)C1C=CC2C(=O)N(c3ccccc3)C(=O)C2N1Nc1ccc(C(C)C)cc1 (stereo not given) | -0.741 | -0.443 (inactive) | -1.1 (inactive) | 0.119 (inactive) | 1.14 (inactive) | 0.477 (inactive) | -0.622 (inactive) | 0.0644 (inactive) | -0.471 | 0.199 | -0.0775 (inactive) | 0.706 | -0.243 | -2.48 (inactive) | -0.638 (inactive) | -1.2 (inactive) |
| C[C@]1(C(=O)NC2CC2)c2ccccc2C(=O)N(Cc2ccccc2)[C@H]1c1ccc(CO)cc1 | -0.0738 | -0.886 (inactive) | 1.62 (inactive) | -0.806 (inactive) | 0.553 (inactive) | -1.02 (inactive) | 0.809 (inactive) | 0.653 (inactive) | 1.08 | -0.234 | -0.0942 (inactive) | -0.227 | -1.62 | -1.31 (inactive) | -0.483 (inactive) | -0.567 (inactive) |
| CCOC(=O)C[C@H]1[C@H](OC(=O)c2cc3ccccc3oc2=O)[C@@H](NC(=O)Cc2ccc(OC)cc2)c2cc(OCCCO)ccc2N1C(=O)c1ccc2ccccc2n1 | -0.604 | -1.05 (inactive) | -0.377 (inactive) | 0.0564 (inactive) | -0.234 (inactive) | -0.315 (inactive) | 0.928 (inactive) | 0.337 (inactive) | -0.0615 | -0.0414 | -0.426 (inactive) | 0.255 | -1.01 | -4.04 (inactive) | 0.134 (inactive) | 0.203 (inactive) |
| O=C1O[C@H](c2ccccc2)[C@H](c2ccccc2)N2[C@H]1[C@@H](C(=O)Nc1nc3ccccc3s1)[C@]1(C(=O)Nc3ccc(C#CC4(O)CCCCCC4)cc31)[C@H]2c1ccccc1OCCO | 0.162 | 1.49 (inactive) | -3.4 (inactive) | -1.28 (inactive) | 3.52 (inactive) | 2.74 (inactive) | -0.295 (inactive) | -0.508 (inactive) | -5.13 | 0.25 | 0.0536 (inactive) | 0.812 | -2.09 | 2.05 (inactive) | 0.66 (inactive) | 0.976 (inactive) |
| CCOC(=O)C1CCCCN1 (stereo not given) | -0.241 | 0.466 (inactive) | 0.122 (inactive) | -0.254 (inactive) | 0.0619 (inactive) | 0.0958 (inactive) | -0.33 (inactive) | -0.0724 (inactive) | -0.809 | -0.222 | -0.679 (inactive) | -0.0839 | 1.57 | 0.65 (inactive) | 0.0889 (inactive) | 0.0121 (inactive) |
| CCOC(=O)C[C@H]1[C@H](OC(=O)c2ccccc2-c2ccccc2)[C@@H](NC(=O)c2ccc(-c3ccccc3)cc2)c2cc(OCCCO)ccc2N1C(=O)c1ccc2ccccc2n1 | -0.0523 | 0.662 (inactive) | 0.128 (inactive) | -0.0558 (inactive) | 0.318 (inactive) | 0.752 (inactive) | -0.447 (inactive) | -0.0565 (inactive) | 0.636 | 0.0891 | -0.07 (inactive) | 0.421 | -0.557 | -1.48 (inactive) | -0.145 (inactive) | -0.0265 (inactive) |
| COC(=O)[C@@]1(Cc2ccccc2)[C@H]2c3cc(C(=O)N(C)C)n(CCc4ccc(O)c(OC)c4)c3C[C@H]2CN1C(=O)c1ccccc1 | 0.0393 | 0.483 (inactive) | -0.207 (inactive) | -0.487 (inactive) | 0.454 (inactive) | 0.194 (inactive) | -0.514 (inactive) | -0.253 (inactive) | 0.0379 | -0.0373 | 0.132 (inactive) | -0.358 | 0.692 | -0.394 (inactive) | 0.727 (inactive) | 0.652 (inactive) |
| CN1C(=O)C2C=CC(C(O)c3cccc4ccccc34)N(N3CCCCC3)C2C1=O (stereo not given) | -0.908 | 1.51 (inactive) | -1.41 (inactive) | -0.0243 (inactive) | -0.0625 (inactive) | -0.334 (inactive) | -0.619 (inactive) | -0.456 (inactive) | -1.74 | 0.0077 | 0.356 (inactive) | 0.749 | 0.83 | -4.64 (inactive) | 0.906 (inactive) | 0.271 (inactive) |
| O=C1OCCC=C[C@H]2OC34C=CCN(Cn5nnc6ccccc65)C(=O)[C@H]3N(CCCCCCO)C(=O)[C@@H]4C12 (stereo not given in full) | -0.677 | 0.506 (inactive) | -2.51 (inactive) | -0.272 (inactive) | 0.205 (inactive) | 0.587 (inactive) | 0.603 (inactive) | 0.703 (inactive) | -0.288 | -0.302 | 1.62 (inactive) | -0.948 | 0.006 | -3.78 (inactive) | -0.667 (inactive) | -0.21 (inactive) |
| COC(=O)C1=CC(CCCO)=CC(C2CC2)N(C)C=C1C(=O)OC (stereo not given) | 0.421 | -0.589 (inactive) | -0.463 (inactive) | -1.43 (inactive) | 0.82 (inactive) | -1.09 (inactive) | 1.04 (inactive) | 1.58 (inactive) | -0.0242 | 0.0054 | 0.473 (inactive) | 0.16 | 0.493 | -6.16 (inactive) | -0.68 (inactive) | -1.04 (inactive) |
